Experimental data: the supplement of paper PMC11732987, “Enantioselective OTUD7B fragment discovery through chemoproteomics screening and high-throughput optimisation” (Communications Chemistry, 2025)

Legend:
Test in all cases: log2 ratio of Biotin-Ahx-Ub-VS probe labelling (fragment/DMSO); higher = less target engagement (more negative = stronger competition), active = hit call of the paper (q ≤ 0.05, log2 ratio ≤ -1)
Settings in all cases: compound concentration: 200 uM; treatment time: 3 h
OTUD6B = target: T1, OTUD6B (UniProt Q8N6M0)
T1 sequence (whole entry): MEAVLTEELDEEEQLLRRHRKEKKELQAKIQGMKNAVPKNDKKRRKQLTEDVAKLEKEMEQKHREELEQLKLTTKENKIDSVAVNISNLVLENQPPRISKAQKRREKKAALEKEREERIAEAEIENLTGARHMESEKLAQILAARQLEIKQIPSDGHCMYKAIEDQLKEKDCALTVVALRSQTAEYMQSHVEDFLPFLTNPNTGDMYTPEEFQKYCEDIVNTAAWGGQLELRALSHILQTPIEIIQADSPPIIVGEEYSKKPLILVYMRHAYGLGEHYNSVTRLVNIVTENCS
Summary of the method: (§1)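 Fragment (200 µM) or vehicle was incubated for 3 h with triplicate HEK293T lysate samples of 495 µg, which were then treated with Biotin-Ahx-Ub-VS at 0.5 µM final for 1 h. Labelled DUBs were enriched on NeutrAvidin, digested with LysC and trypsin, and analysed by diaPASEF LC-MS/MS. Values are average log2 fragment/vehicle ratios from an unpaired t-test on global-median-normalised Spectronaut label-free quantities, using proteins with ≥2 unique peptides.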

OTUD7B = target: T2, OTUD7B (UniProt Q6GQQ9)
T2 sequence (whole entry): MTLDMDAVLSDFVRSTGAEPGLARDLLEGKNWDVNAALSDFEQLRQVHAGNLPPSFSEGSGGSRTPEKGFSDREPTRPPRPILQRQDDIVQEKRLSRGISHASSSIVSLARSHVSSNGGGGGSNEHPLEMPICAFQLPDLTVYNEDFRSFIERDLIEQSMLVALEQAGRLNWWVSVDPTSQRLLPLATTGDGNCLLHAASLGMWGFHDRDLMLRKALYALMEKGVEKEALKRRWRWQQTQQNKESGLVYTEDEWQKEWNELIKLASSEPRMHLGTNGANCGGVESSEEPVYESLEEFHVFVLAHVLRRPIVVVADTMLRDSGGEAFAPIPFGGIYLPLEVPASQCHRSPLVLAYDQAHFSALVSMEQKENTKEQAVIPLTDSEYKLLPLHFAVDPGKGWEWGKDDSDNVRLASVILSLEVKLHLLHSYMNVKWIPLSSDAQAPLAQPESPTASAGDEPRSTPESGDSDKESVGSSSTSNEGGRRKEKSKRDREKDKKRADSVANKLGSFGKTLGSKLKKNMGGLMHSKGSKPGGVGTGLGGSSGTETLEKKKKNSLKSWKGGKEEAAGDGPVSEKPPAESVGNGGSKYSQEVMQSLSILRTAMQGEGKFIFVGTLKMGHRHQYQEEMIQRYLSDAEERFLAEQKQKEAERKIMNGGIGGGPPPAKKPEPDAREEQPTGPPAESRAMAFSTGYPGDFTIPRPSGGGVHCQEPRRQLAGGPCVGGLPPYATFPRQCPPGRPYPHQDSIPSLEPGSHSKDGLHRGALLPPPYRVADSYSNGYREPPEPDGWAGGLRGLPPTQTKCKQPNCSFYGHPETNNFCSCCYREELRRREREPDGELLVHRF
Summary of the method: as §1

PRPF8 = PRPF8 (UniProt Q6P2Q9)
Summary of the method: as §1

PSMD7 = target: T3, PSMD7 (UniProt P51665)
T3 sequence (whole entry): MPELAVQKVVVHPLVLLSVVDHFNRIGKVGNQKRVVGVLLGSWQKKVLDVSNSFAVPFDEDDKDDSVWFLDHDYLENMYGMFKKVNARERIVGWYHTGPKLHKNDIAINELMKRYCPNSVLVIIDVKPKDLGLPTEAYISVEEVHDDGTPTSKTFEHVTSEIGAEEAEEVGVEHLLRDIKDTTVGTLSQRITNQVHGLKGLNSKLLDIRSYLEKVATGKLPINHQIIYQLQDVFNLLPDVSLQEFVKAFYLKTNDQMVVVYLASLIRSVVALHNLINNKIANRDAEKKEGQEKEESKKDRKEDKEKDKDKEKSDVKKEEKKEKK
Summary of the method: as §1

UCHL1 = UCHL1 (UniProt P09936)
Summary of the method: as §1

UCHL3 = target: T4, UCHL3 (UniProt P15374)
T4 sequence (whole entry): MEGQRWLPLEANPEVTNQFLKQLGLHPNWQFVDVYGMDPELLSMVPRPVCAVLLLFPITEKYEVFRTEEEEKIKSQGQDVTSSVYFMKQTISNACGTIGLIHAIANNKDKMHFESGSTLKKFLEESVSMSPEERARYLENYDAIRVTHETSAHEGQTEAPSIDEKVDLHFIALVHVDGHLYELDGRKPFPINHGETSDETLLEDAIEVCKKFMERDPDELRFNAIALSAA
Summary of the method: as §1

UCHL5 = target: T5, UCHL5 (UniProt Q9Y5K5)
T5 sequence (whole entry): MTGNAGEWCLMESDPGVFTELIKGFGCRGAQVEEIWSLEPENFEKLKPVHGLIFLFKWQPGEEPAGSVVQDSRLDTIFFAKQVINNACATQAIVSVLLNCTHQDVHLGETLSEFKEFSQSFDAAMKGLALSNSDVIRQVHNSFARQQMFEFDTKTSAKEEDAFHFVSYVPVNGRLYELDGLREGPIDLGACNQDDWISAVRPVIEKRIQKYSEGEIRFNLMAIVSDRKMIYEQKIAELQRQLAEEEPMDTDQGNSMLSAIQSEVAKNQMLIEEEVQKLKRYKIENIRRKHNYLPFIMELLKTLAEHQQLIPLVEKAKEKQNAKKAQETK
Summary of the method: as §1

USP10 = USP10 (UniProt Q14694)
Summary of the method: as §1

USP15 = target: T6, USP15 (UniProt Q9Y4E8)
T6 sequence (whole entry): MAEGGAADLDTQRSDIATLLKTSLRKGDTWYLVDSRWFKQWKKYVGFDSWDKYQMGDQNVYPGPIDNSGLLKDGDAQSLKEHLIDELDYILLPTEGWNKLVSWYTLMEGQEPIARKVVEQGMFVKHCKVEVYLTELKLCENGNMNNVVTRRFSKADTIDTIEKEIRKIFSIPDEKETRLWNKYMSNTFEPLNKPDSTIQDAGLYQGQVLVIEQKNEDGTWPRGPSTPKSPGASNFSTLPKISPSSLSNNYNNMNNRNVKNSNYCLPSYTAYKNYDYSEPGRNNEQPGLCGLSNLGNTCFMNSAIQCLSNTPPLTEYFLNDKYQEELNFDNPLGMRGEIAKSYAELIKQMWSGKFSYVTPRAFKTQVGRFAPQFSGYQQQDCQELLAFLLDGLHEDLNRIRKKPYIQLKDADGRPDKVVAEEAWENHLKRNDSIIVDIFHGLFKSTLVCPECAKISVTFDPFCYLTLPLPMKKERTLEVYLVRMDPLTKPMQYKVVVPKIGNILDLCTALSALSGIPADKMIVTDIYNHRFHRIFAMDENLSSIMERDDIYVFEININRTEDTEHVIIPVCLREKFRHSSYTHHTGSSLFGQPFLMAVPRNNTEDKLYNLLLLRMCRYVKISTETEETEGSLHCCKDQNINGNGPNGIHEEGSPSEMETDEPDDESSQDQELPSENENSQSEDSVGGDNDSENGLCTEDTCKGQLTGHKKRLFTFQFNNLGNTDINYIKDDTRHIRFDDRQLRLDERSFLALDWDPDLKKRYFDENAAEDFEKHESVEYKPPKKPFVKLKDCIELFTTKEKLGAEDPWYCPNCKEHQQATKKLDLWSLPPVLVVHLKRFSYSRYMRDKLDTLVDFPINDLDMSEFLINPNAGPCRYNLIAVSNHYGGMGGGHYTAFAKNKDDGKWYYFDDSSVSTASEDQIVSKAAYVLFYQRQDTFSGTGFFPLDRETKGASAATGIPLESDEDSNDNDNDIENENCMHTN
Summary of the method: as §1

USP16 = USP16 (UniProt Q9Y5T5)
Summary of the method: as §1

Measured: log2 ratio of Biotin-Ahx-Ub-VS probe labelling

USP10, sequence (Q14694 whole entry): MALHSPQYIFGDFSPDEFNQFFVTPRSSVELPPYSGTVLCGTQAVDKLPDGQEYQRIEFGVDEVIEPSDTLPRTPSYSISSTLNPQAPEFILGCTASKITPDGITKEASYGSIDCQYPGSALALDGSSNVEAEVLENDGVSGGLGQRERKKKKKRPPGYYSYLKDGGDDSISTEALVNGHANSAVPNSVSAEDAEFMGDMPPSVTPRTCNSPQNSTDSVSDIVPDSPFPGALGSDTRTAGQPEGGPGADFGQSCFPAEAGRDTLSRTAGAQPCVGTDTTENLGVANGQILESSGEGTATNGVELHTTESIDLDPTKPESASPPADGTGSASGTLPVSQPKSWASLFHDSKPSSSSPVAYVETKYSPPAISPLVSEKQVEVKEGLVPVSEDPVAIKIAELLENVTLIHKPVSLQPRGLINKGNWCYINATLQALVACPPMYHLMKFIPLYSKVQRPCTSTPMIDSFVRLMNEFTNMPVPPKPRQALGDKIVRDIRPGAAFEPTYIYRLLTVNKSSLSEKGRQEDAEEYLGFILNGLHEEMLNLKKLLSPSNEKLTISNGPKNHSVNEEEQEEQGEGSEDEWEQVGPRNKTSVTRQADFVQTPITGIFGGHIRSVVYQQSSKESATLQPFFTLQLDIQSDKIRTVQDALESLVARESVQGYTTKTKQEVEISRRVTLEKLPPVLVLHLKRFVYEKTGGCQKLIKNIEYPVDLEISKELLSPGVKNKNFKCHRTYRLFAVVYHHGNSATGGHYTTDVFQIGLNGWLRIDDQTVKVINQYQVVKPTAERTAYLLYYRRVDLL
UCHL1, sequence (P09936 whole entry, looked up): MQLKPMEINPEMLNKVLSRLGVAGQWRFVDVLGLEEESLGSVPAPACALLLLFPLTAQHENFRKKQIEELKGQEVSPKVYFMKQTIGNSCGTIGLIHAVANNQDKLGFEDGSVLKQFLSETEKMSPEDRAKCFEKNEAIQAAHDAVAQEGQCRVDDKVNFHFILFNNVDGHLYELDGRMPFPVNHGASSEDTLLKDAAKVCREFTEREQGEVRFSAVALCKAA
USP16, sequence (Q9Y5T5 whole entry, looked up): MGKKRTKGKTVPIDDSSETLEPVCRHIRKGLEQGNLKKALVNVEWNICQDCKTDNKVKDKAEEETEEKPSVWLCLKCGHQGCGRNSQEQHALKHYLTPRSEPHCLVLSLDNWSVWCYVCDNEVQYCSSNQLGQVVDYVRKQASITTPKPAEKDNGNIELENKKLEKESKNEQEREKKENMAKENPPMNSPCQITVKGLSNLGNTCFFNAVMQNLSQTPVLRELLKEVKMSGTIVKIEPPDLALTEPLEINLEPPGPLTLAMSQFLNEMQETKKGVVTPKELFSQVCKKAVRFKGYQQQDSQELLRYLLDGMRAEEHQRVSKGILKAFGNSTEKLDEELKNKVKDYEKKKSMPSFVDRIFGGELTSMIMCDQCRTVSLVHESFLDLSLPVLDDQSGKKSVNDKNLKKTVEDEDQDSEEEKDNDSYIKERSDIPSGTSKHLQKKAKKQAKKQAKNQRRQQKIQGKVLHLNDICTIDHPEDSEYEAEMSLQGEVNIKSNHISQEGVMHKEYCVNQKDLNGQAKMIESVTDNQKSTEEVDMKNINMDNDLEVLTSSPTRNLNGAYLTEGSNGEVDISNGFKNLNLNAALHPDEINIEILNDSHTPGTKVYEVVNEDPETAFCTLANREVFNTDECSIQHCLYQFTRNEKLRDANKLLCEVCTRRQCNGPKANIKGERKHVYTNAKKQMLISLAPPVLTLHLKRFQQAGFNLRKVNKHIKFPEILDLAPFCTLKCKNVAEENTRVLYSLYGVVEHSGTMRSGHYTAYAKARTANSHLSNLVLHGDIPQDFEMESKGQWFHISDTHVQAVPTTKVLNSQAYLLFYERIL

O=C(CCl)NCc1ccc(N2CCOCC2)nc1
inactive: OTUD6B -0.139 | OTUD7B -0.502 | PRPF8 -0.0538 | PSMD7 -0.249 | UCHL3 0.0731 | UCHL5 -0.235 | USP10 -0.0833 | USP15 -0.285 | USP16 -0.342
active: UCHL1 -1.45
